Source: PubChem
Sampled rows, rich in hits. Any-hit rate of the full collection: about 4.3%.
Peg3 prom inh: reduces Peg3 promoter-driven luciferase expression in HeLa; HeLa PEG-Prom luciferase reporter, luminescence, overnight; inhibition, % at 20 µM; 360,000 tested, 1.7% active;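 active = inhibition of at least 50% at 20 µM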
CHOP inh: blocks CHOP induction under ER stress; inhibition, % at 10 µM; AID 2732; 220,000 tested, 3.8% active; CHO-K1 CHOP-promoter luciferase, tunicamycin-induced, 15-18 h;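 active = compounds that reduced the stress-induced luciferase reporter signal by more than about 70% of percent inhibition, limit read from the data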;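 note: 0% = tunicamycin plus vehicle and 100% = wells without tunicamycin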
CF NFkB inh: blocks PAF-induced NF-kB reporter in cystic fibrosis cells; KKLEB NF-kB-GFP reporter, GFP fluorescence overnight; inhibition, % at 5 µM; 360,000 tested, 0.86% active; AID 588850;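 active = at least 50% inhibition at 5 µM, scaled per plate between neutral and stimulator controls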;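 note: PAF is a Pseudomonas aeruginosa culture filtrate used as stimulus; plate controls were PAF-stimulated DMSO wells for no effect and unstimulated DMSO wells for full effect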
KKLEB tox: counter-screen for CF NF-kB inhibitors: cytotoxicity. KKLEB CF airway cells viability, ATPlite luminescence, overnight; stronger effect = lower value; cells stimulated with P. aeruginosa culture filtrate. activity change (cytotoxicity), % at 5 µM. 360,000 tested, 0.36% active;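 active = corrected activity change at or below -50% at 5 µM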
TRPM1 prom inh: MITF TRPM1 promoter inhibition in SK-MEL-5 cells | inhibition, % at 12.5 µM | SK-MEL-5 TRPM1 promoter luciferase, 24 h | 330,000 tested, 0.83% active;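 active = mean inhibition across replicates of 60% or more, whatever share of single replicates reaches that level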
HIF-2a block: HIF-2a inhibition. 786-0 RCC cells HIF-2a reporter, luciferase luminescence, overnight. inhibition, % at 18.8 µM. 360,000 tested, 0.72% active;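 active = inhibition of the luminescence signal of 40% or more relative to plate controls, in a single-dose primary screen at 18.75 µM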
CF NFkB inh conf: CF NF-kB inhibition confirmation, single concentration | shares compounds with CF NFkB inh | KKLEB CF airway cells, PAF-induced NF-kB-GFP fluorescence, overnight | inhibition, % at 5 µM | 1,300 tested, 64% active | AID 602472; in the data active = inhibition above about 40%;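 note: stimulus PAF is a Pseudomonas aeruginosa filtrate and not platelet activating factor; plate controls were DMSO wells with stimulus for no effect and unstimulated DMSO wells for full effect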
Numbers without * were called inactive.

Screening CC(C)NS(=O)(=O)c1ccc(OCC(=O)N2CCCC2)cc1 returned Peg3 prom inh -3.1, CHOP inh -2.1, CF NFkB inh -11.8, KKLEB tox 5.5, TRPM1 prom inh -5.4 and HIF-2a block 14.4.
Screening CCN(CC)S(=O)(=O)c1ccc(NC(=O)Nc2cccc(C(F)(F)F)c2)cc1 returned Peg3 prom inh 52.1*, CHOP inh 55.5, CF NFkB inh 61.1*, KKLEB tox -48.7, TRPM1 prom inh 60.5*, HIF-2a block 29.1 and CF NFkB inh conf 81.4*.
CC(=O)Nc1nc(C)c(-c2csc(Nc3cccc(C(C)=O)c3)n2)s1 was read as Peg3 prom inh 48.6, CF NFkB inh 80.8*, KKLEB tox -44.1, TRPM1 prom inh 65.1*, HIF-2a block -10.4 and CF NFkB inh conf 81.8*.
`N#C/C(=C/c1ccc(OC(=O)c2ccc(Br)s2)cc1)c1nc2ccccc2[nH]1` gave Peg3 prom inh -74.0, CF NFkB inh -1.5, KKLEB tox -14.7, TRPM1 prom inh -60.9 and HIF-2a block -44.4.
`Cc1cccc(C(=O)NC(C)C(=O)NC(c2nc3ccccc3[nH]2)C(C)C)c1` (stereo not given) gave Peg3 prom inh -6.0, CF NFkB inh 18.7, KKLEB tox -13.7, TRPM1 prom inh -10.7 and HIF-2a block -2.7.
Screening Cc1cccn2c(CNCC3(c4ccccc4)CCCC3)c(C(=O)N3CCOCC3)nc12 returned Peg3 prom inh 47.1, CHOP inh 13.6, CF NFkB inh 58.7*, KKLEB tox -28.0, TRPM1 prom inh -1.3, HIF-2a block 12.6 and CF NFkB inh conf 6.5.
`CC(C)c1nc(SCC(=O)N2CCCc3ccccc32)c2c(=O)n(C)c(=O)n(C)c2n1` gave Peg3 prom inh 62.7*, CHOP inh 88.0*, CF NFkB inh 64.5*, KKLEB tox -8.1, HIF-2a block -0.3 and CF NFkB inh conf 11.7.
COc1ccccc1/C=N\Nc1ccccc1[N+](=O)[O-] was read as Peg3 prom inh -377.7, CHOP inh 27.0, CF NFkB inh -0.1, KKLEB tox 8.3, TRPM1 prom inh -83.0 and HIF-2a block -319.2.
O=C1C(=Cc2ccccc2[N+](=O)[O-])Cc2ccccc21 was read as Peg3 prom inh 100.4*, CF NFkB inh 88.9*, KKLEB tox -48.5, HIF-2a block 31.2 and CF NFkB inh conf 85.4*.
`COc1ccc(C(=O)Nc2ccc(O)c3c(=O)cc(-c4cccc(Cl)c4)oc23)cc1` gave Peg3 prom inh -56.6, CHOP inh 23.1, CF NFkB inh 50.3*, KKLEB tox -33.2, TRPM1 prom inh 8.2, HIF-2a block -46.2 and CF NFkB inh conf 1.5.
For Cc1nc2sc(C(N)=O)c(N)c2c(C)c1CC(=O)c1ccccc1 the results were Peg3 prom inh -109.8, CHOP inh 15.3, CF NFkB inh 59.0*, KKLEB tox -5.8, TRPM1 prom inh -51.7, HIF-2a block -43.6 and CF NFkB inh conf 74.6*.
`CCOC(=O)C(=CNc1ccc2c(c1)c1ccccc1n2CC)C(=O)OCC` gave Peg3 prom inh 13.1, CHOP inh 7.4, CF NFkB inh 8.5, KKLEB tox -4.9, TRPM1 prom inh 14.1 and HIF-2a block 8.0.
`CCN1C(=O)[C@@H]2[C@@H](c3ccc(-c4ccc(C(C)=O)cc4)c(OC)c3)N3CCCC[C@@]3(C(=O)OC)[C@@H]2C1=O` gave Peg3 prom inh 13.8, CF NFkB inh -28.0, KKLEB tox 9.7, TRPM1 prom inh 0.1 and HIF-2a block 13.4.
O=C(NCc1cccs1)C(=O)NCC1OCCCN1S(=O)(=O)c1cc(F)ccc1F (stereo not given) was read as Peg3 prom inh 4.1, CF NFkB inh 9.9, KKLEB tox -0.3, TRPM1 prom inh -0.1 and HIF-2a block 9.4.
C/C(CC(=O)Nc1cccnc1)=N\NC(=O)C(=O)Nc1cccc(C)c1 was read as Peg3 prom inh -9.5, CHOP inh 18.7, CF NFkB inh -33.9, KKLEB tox 13.0, TRPM1 prom inh -3.4 and HIF-2a block -23.8.
`CC[C@@]1(C(=O)OC)N[C@H](CN(C)C(=O)c2ccc(F)cc2)[C@@H]2C(=O)N(Cc3ccccc3)C(=O)[C@@H]21` gave Peg3 prom inh 10.1, CF NFkB inh 9.4, KKLEB tox 1.6, TRPM1 prom inh -3.4 and HIF-2a block 6.1.
`Cc1ccc(OCc2nnn(CC(=O)NS(=O)(=O)c3c(C)noc3C)c2-c2ccccc2)cc1` gave Peg3 prom inh -0.7, CF NFkB inh 6.7, KKLEB tox -4.5 and HIF-2a block 2.2.
`COc1cccc(OC)c1C(=O)Nc1cccc(NC(=O)c2cccs2)c1` gave Peg3 prom inh 3.0, CF NFkB inh 5.1, KKLEB tox -11.7, TRPM1 prom inh -9.7 and HIF-2a block 18.9.
Screening OC(c1ccc(CN2CCCCC2)cc1)c1ncc(-c2ccccc2)[nH]1 (stereo not given) returned Peg3 prom inh -0.6, CF NFkB inh 3.7, KKLEB tox -2.4 and HIF-2a block -1.4.
For Fc1ccc(-n2cc(-c3ccccc3)c3c(N4CCOCC4)ncnc32)cc1 the results were Peg3 prom inh 54.3*, CHOP inh 70.1*, CF NFkB inh 85.8*, KKLEB tox -2.2, TRPM1 prom inh 8.0, HIF-2a block 17.4 and CF NFkB inh conf 104.2*.
Cc1ccc(N=C2NC(=O)/C(=C/c3cccnc3)S2)c(C)c1 was read as Peg3 prom inh -9.0, CHOP inh 24.6, CF NFkB inh 29.7, KKLEB tox 14.9, TRPM1 prom inh -1.5 and HIF-2a block 1.8.
Screening COc1ccccc1N=c1scc(-c2ccc3c(c2)NC(=O)CO3)n1CC1CCCO1 (stereo not given) returned Peg3 prom inh 24.4, CHOP inh 49.2, CF NFkB inh 0.0, KKLEB tox -3.4, TRPM1 prom inh 6.8 and HIF-2a block 10.9.
COc1cc([C@@H]2Oc3cc(C4Oc5cc(O)cc(O)c5C(=O)[C@H]4O)ccc3O[C@H]2CO)ccc1O (stereo not given in full) was read as Peg3 prom inh -12.2, CF NFkB inh 50.9*, KKLEB tox 13.2, TRPM1 prom inh 12.8, HIF-2a block 3.3 and CF NFkB inh conf 8.5.
COc1ccc(-c2cc(NC=O)c3ncc(-c4cc(OC)c(OC)c(OC)c4)n3c2)cc1 was read as Peg3 prom inh -1.5, CF NFkB inh 51.8*, KKLEB tox -28.5, HIF-2a block -29.9 and CF NFkB inh conf 69.7*.
Screening CCOC(=O)N1CCc2c(sc(NC(=O)CN3CCOCC3)c2C(=O)Nc2ccccc2)C1 returned Peg3 prom inh 23.7, CHOP inh -11.2, CF NFkB inh 56.7*, KKLEB tox -8.8, TRPM1 prom inh -2.9, HIF-2a block 18.2 and CF NFkB inh conf -0.8.
Screening CC(=O)OCC(=O)C1(O)CCC2C3CC(C)C4=CC(=O)C=CC4(C)C3C(O)CC21C (stereo not given) returned Peg3 prom inh -17.6, CF NFkB inh 65.4*, KKLEB tox 44.6, HIF-2a block 17.9 and CF NFkB inh conf 4.3.
O=c1[nH]c(C2CCN(S(=O)(=O)c3ccc4c(c3)OCCO4)CC2)nc2c1nnn2Cc1c(F)cccc1Cl was read as Peg3 prom inh 55.6*, CF NFkB inh 68.1*, KKLEB tox -0.1, TRPM1 prom inh 5.4, HIF-2a block 22.3 and CF NFkB inh conf 81.6*.
